From PubChem
Menin MLL FP TR: qHTS Assay for Inhibitors Targeting the Menin-MLL Interaction in MLL Related Leukemias: Competition With Texas Red Labeled MLL-derived Mutant Peptide. O00255. Menin + Texas Red MLL mutant peptide, fluorescence polarization. Potency, µM (highest dose often 61.6 µM), for the others: at the highest dose FP activity change, negative = inhibition, most hits filed as inhibitors. 270,000 compounds, 0.23% hits; active means well fitted inhibition curve with a large enough effect in the polarisation, with a control signal flat, not every such curve was filed as active; inconclusive means small, poorly fitted or top-dose-only effect, or effect the other way, or a change in a side signal; inactive means no such curve, though single readings can be large or run the other way; the % refers to the polarisation; further: potency means the concentration at half of the fitted maximal effect; % of control where 0% means no effect
Target sequence (O00255 whole entry, looked up): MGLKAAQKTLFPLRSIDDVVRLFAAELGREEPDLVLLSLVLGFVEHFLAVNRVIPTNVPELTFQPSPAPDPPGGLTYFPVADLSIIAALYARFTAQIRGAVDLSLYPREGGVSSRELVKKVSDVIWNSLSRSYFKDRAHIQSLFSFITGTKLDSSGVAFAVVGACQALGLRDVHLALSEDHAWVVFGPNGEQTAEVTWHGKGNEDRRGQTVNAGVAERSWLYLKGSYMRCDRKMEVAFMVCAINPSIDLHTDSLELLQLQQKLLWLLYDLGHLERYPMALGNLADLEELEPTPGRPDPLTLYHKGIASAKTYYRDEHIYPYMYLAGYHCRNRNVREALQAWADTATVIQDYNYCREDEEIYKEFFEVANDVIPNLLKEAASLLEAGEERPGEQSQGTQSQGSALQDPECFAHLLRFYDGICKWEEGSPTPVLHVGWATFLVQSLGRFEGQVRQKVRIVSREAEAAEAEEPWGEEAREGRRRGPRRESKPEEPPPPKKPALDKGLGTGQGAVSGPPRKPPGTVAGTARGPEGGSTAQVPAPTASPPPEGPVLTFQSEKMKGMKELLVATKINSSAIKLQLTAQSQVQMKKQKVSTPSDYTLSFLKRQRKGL
CtBP-E1A blk: qHTS Assay for Inhibitors of the CtBP/E1A Interaction | 340,000 compounds, 0.49% hits | activity change, % (no concentration beside the values) | AlphaScreen GST-E1A/His-CtBP binding, 1536-well; stronger effect = lower value; further: on the % scale 0 is the no-effect control and ±100 the full control effect
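AlphaScreen with 125 nM GST-E1A and 125 nM His-CtBP (5X stocks) in Tris pH 8.0, 300 mM NaCl, BSA, Tween 20, TCEP. Compounds preincubated 2 h at 37 deg C, then glutathione donor/nickel acceptor beads added for 1 h at 37 deg C in dark.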
Menin MLL FP FL: qHTS Assay for Inhibitors Targeting the Menin-MLL Interaction in MLL Related Leukemias: Competition With Fluorescein Labeled MLL-derived Peptide; Fluorescence polarization, fluorescein-MLL peptide displacement from menin; FP activity change, % at 61.4 µM; 290,000 tested, under 10 active; AID 1766, 2009; active means well fitted curve in the direction sought with a large enough effect in the polarisation, not every such curve was filed as active; inconclusive means small, poorly fitted or top-dose-only effect, or effect the other way, or a change in a side signal; inactive means no such curve, though single readings can be large or run the other way; the % refers to the polarisation; further: % of control where 0% means no effect
GLS inhibitor: qHTS for Inhibitors of Glutaminase (GLS); AID 624170, 2012; Glutaminase kidney isoform, mitochondrial (Homo sapiens), O94925; Potency, µM (highest dose often 45.5 µM), for inactives: at the top dose activity change, negative = inhibition, usual class: inhibitors; GLS enzymatic activity, qHTS titration; 410,000 compounds, 0.21% hits; active means well fitted inhibition curve with a large enough effect; inconclusive means small, poorly fitted or top-dose-only effect, or another doubt; inactive means no such curve, though single readings can be large or run the other way; further: potency means the concentration at half of the fitted maximal effect; on the % scale 0 is the no-effect control and ±100 the full control effect
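Two-point fluorescence kinetic (t0, 30 min RT) for hKGA; glutamate detected via glutamate oxidase–HRP–Amplex Red. Substrate: 1 mM L-glutamine solution; buffer 45 mM KH2PO4, pH 8.2.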
CXXC DNA block: qHTS Fluorescence Polarization Assay for Inhibitors of MLL CXXC domain - DNA interaction; Potency, µM (top dose mostly 115 µM), without a hit: at the top dose activity change, negative = inhibition, hits mostly inhibitors; MLL-CXXC / FITC-HOXA9 DNA fluorescence polarization; 290,000 compounds, 0.037% hits; active means well fitted inhibition curve with a large enough effect in the polarisation, with a control signal flat, not every such curve was filed as active; inconclusive means small, poorly fitted or top-dose-only effect, or effect the other way, or a change in a side signal; inactive means no such curve, though single readings can be large or run the other way; the % refers to the polarisation; further: potency means the concentration at half of the fitted maximal effect
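Purified MLL-CXXC (added from a 7 uM solution) was preincubated 5 min at ambient with pinned compounds in 50 mM Tris-HCl pH 7.5, 50 mM NaCl, 1 mM DTT, 0.05% BSA. Fluorescein-labeled HOX-A9 DNA (50 nM solution) followed, 30 min, then polarization read.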
Six1-Eya2 inh: qHTS Assay for Inhibitors of the Six1/Eya2 Interaction. AlphaScreen GST-Six1/His-Eya2 binding, biochemical; stronger effect = lower value. 360,000 compounds, 0.56% hits. AID 651725, 2012. activity change, % (no concentration beside the values); further: on the % scale 0 is the no-effect control and ±100 the full control effect
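AlphaScreen luminescence read after one hour at 37 °C in darkness. Pin-transferred compounds met GST-Six1 and His-Eya2 protein (5X stock 250 nM/500 nM) plus glutathione donor and Ni-chelate acceptor beads (5X, 50 ug/mL).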
Active calls of the source: *. Hits are enriched below; roughly 0.83% of the tested compounds scored in any of these assays. Unless noted, no stated cut-off is given here; in the data, active means activity change below about -65%; inconclusive means mostly about -30% to -63%; inactive means weaker than that.

O=C(N/N=C/c1cccc([N+](=O)[O-])c1O)c1cccs1 was read as Menin MLL FP TR inconclusive, CtBP-E1A blk 7, Menin MLL FP FL -1, GLS inhibitor 14%, CXXC DNA block 11% and Six1-Eya2 inh -91*.
COc1ccc(C(=O)c2c(N)sc3c2CCN(C)C3)cc1 was read as Menin MLL FP TR 14µM*, Menin MLL FP FL inconclusive, GLS inhibitor inconclusive, CXXC DNA block inconclusive and Six1-Eya2 inh 1.
COc1cc(/C=N/NC(=O)C2COc3ccccc3O2)cc(OC)c1OC (centres undefined) was read as Menin MLL FP TR -2%, CtBP-E1A blk -9, Menin MLL FP FL 2, GLS inhibitor 2%, CXXC DNA block 3% and Six1-Eya2 inh -1.
O=c1c2ccccc2nc2c3ccccc3c(NCCO)nn12 was read as Menin MLL FP TR inconclusive, CtBP-E1A blk -71*, Menin MLL FP FL 0, GLS inhibitor 0%, CXXC DNA block -5% and Six1-Eya2 inh -69*.
Screening CCC(Sc1nnc2c(n1)[nH]c1ccccc12)C(=O)Nc1ccccc1OC (centres undefined) returned GLS inhibitor -1%.
S=C(NCc1ccccn1)Nc1ccc(Cl)c(Cl)c1 was read as Menin MLL FP TR inconclusive, CtBP-E1A blk 0, Menin MLL FP FL 6, GLS inhibitor -1%, CXXC DNA block -5% and Six1-Eya2 inh -5.
For CCC(=O)N1CCCc2cc(S(=O)(=O)N3CCC(C(=O)Nc4ccc(F)c(F)c4)CC3)ccc21 the results were GLS inhibitor 1%.
`COc1ccc(-c2nc3c(C#N)c[nH]n3c2NC2CCCCC2)cc1` gave GLS inhibitor 13µM*.
N#Cc1ccccc1CN1C(=O)S/C(=C/c2cccn2-c2ccc(C(=O)O)cc2)C1=O was read as Menin MLL FP TR inconclusive, CtBP-E1A blk -1, Menin MLL FP FL 14, GLS inhibitor -17%, CXXC DNA block 0% and Six1-Eya2 inh inconclusive.
CC(=O)OC1CC2C(C)(C)C(O)C=C[C@@]2(C)C2CC[C@@]3(C)C(c4ccoc4)OC(=O)C4OC43[C@]12C (some centres undefined) was read as Menin MLL FP TR 3% and Menin MLL FP FL -1.
`O=C(Nc1cccc(S(=O)(=O)N2CCOCC2)c1)[C@@H]1CCCN1S(=O)(=O)c1ccc(Cl)cc1` gave Menin MLL FP TR -6%, CtBP-E1A blk -65*, Menin MLL FP FL 1, GLS inhibitor 0%, CXXC DNA block 17% and Six1-Eya2 inh inconclusive.
For COc1cc2c(cc1OC)-c1cc(NC3CCCCCC3)nc(=O)n1CC2 the results were Menin MLL FP TR -13%, CtBP-E1A blk inconclusive, Menin MLL FP FL 3, GLS inhibitor 13%, CXXC DNA block 0% and Six1-Eya2 inh -71*.
`Cc1noc(NS(=O)(=O)c2ccc(NC(=O)CSc3nc4ccccc4[nH]3)cc2)c1C` gave Menin MLL FP TR 14%, CtBP-E1A blk -1, Menin MLL FP FL 4, GLS inhibitor 7%, CXXC DNA block 13% and Six1-Eya2 inh -6.
CC1CCC2C(C)C3C(CC4[C@@H]5CC=C6C[C@@H](O)CC[C@]6(C)C5CC[C@]34C)N2C1 (some centres undefined) was read as Menin MLL FP TR -10% and Menin MLL FP FL inconclusive.
Screening Cc1csc(NC(=O)c2cc(=O)[nH]c3ccc(S(=O)(=O)N4CCOCC4)cc23)n1 returned Menin MLL FP TR 7%, CtBP-E1A blk -70*, Menin MLL FP FL 1, GLS inhibitor 4%, CXXC DNA block 0% and Six1-Eya2 inh inconclusive.
Screening CCC(=O)NC(c1ccccc1OC)c1ccc2cccnc2c1O (centres undefined) returned Menin MLL FP TR -1%, CtBP-E1A blk inconclusive, Menin MLL FP FL 0, GLS inhibitor 23%, CXXC DNA block -5% and Six1-Eya2 inh -88*.
O=C(Cn1cnc([N+](=O)[O-])n1)N/N=C/c1ccccc1O was read as Menin MLL FP TR 17%, CtBP-E1A blk -95*, Menin MLL FP FL 6, GLS inhibitor 29%, CXXC DNA block 3% and Six1-Eya2 inh -92*.
COC(=O)c1sc2cc(C(F)(F)F)cnc2c1-c1cccnc1 was read as Menin MLL FP TR -3%, CtBP-E1A blk -15, Menin MLL FP FL 0, GLS inhibitor -3%, CXXC DNA block -2% and Six1-Eya2 inh -72*.
Screening CCOC(=O)C1CCCN(C(=O)c2cc(-c3ccncc3)nc3ccccc23)C1 (centres undefined) returned CtBP-E1A blk -2, GLS inhibitor -1% and Six1-Eya2 inh -3.
Screening Cc1ccc(-n2ncc3c(Nc4ccc(Oc5ccccc5)cc4)ncnc32)c(C)c1 returned GLS inhibitor -18%.
Screening COC(=O)c1cn(NC(=O)c2cnccn2)c(=O)c2ccccc12 returned Menin MLL FP TR -8%, CtBP-E1A blk inconclusive, Menin MLL FP FL -3, GLS inhibitor 4%, CXXC DNA block 0% and Six1-Eya2 inh inconclusive.
For Cc1ccc(CNC(=O)CCS(=O)(=O)c2ccc(Br)cc2)cc1 the results were Menin MLL FP TR -8%, CtBP-E1A blk 18, Menin MLL FP FL 5, GLS inhibitor 11µM*, CXXC DNA block -1% and Six1-Eya2 inh inconclusive.
Oc1ccc(CN2CCCc3ccccc32)c2cccnc12 was read as Menin MLL FP TR 4%, CtBP-E1A blk 0, Menin MLL FP FL 0, GLS inhibitor 22%, CXXC DNA block inconclusive and Six1-Eya2 inh -93*.
`CC(C(O)c1ccccc1)N(C)CCOC(c1ccccc1)c1ccccc1` (centres undefined) gave GLS inhibitor -1%.
O=C(Cn1c(=O)oc2cc(S(=O)(=O)NCc3ccccc3)ccc21)NCc1ccc(F)cc1 was read as GLS inhibitor -4%.
Screening O=C(NC(=S)NNC(=O)c1ccccc1O)c1ccc([N+](=O)[O-])cc1 returned Menin MLL FP TR inconclusive, Menin MLL FP FL 4, GLS inhibitor 18%, CXXC DNA block 13% and Six1-Eya2 inh -86*.
`O=C1C(Nc2ccccc2)=C/C(=N/S(=O)(=O)c2cccs2)c2ccccc21` gave Menin MLL FP TR inconclusive, CtBP-E1A blk inconclusive, Menin MLL FP FL 3, GLS inhibitor 7%, CXXC DNA block -6% and Six1-Eya2 inh -86*.
COc1cc(OC)c(NC(=O)CN(C)S(=O)(=O)c2ccc(-c3ccc(=O)[nH]n3)s2)cc1Cl was read as GLS inhibitor 5%, CXXC DNA block 17% and Six1-Eya2 inh -71*.
`O=C(N/N=C/c1cc(Br)cc(Cl)c1O)c1ccc2c(c1)OCO2` gave CtBP-E1A blk -83*, GLS inhibitor 6% and Six1-Eya2 inh -81*.
